AGP1 TOR yeast = alters AGP1-GFP fluorescence in TOR pathway yeast screen; S. cerevisiae AGP1-GFP multiplex flow cytometry, 3 h; GFP as percent of DMSO wells; actives 0.02% (n = 320,000); GFP response vs DMSO, % at 10 µM;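 active = GFP response relative to DMSO above a set limit, near screen average plus 3 SD, cut at about 150% in these data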;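 note: median GFP channel fluorescence of the gated AGP1 strain per well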
CIT2-GFP yeast = alters CIT2-GFP fluorescence in TOR pathway yeast screen; S. cerevisiae CIT2-GFP strain, flow cytometry, 3 h; 100 means same as DMSO wells; GFP response vs DMSO, % at 10 µM; actives 0.065% (n = 320,000);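 active = GFP response relative to DMSO above a set limit, near the screen mean plus 3 SD, cut at about 150% in these data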;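 note: ratio of well median GFP fluorescence to mean of DMSO wells on the plate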
LAP4-GFP MLPCN = modulators of TOR pathway LAP4-GFP in S. cerevisiae | GFP response vs DMSO, % at 10 µM | S. cerevisiae LAP4-GFP multiplex, flow cytometry GFP, 3 h; median GFP as percent of DMSO wells | AID 2023 | actives 0.34% (n = 320,000);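 active = GFP response vs DMSO above a set limit, about the screen mean plus 3 SD, cut at about 150% in these data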
MEP2-GFP yeast = modulators of TOR pathway MEP2-GFP in S. cerevisiae | S. cerevisiae MEP2-GFP strain, flow cytometry GFP, 3 h; 100% = DMSO control level | GFP response vs DMSO, % at 10 µM | actives 0.51% (n = 330,000);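 active = GFP response versus DMSO above a set limit, roughly screen mean plus 3 SD, cut at about 180% in these data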;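 note: median GFP fluorescence of the barcode-gated MEP2-GFP cells per well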
RPL19A TOR yeast = yeast TOR pathway RPL19A-GFP modulation. S. cerevisiae RPL19A-GFP strain, flow cytometry, 3 h; stronger effect = lower value. percent response vs DMSO, % at 10 µM. actives 0.3% (n = 330,000). AID 2025;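 active = percent response vs DMSO below 50%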;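 note: median channel GFP fluorescence of the barcoded RPL19A-GFP strain; ratio of sample median GFP to plate DMSO average so 100% = DMSO; lower means less RPL19A-GFP as with rapamycin TOR inhibition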
JMJD2C inh = human JMJD2C demethylase inhibition; GST-JMJD2C(1-420) H3K9me3 demethylation, DELFIA europium; inhibition, % at 2.35 µM; AID 2099; actives 0.069% (n = 330,000); Q9H3R0;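 active = more than half of a compound's replicate wells show inhibition beyond 50%, single wells judged on their own value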;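 note: signal counts dimethyl H3K9 product captured on neutravidin plate; 0% = median of DMSO wells and 100% = 0.3 times that DMSO median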
Target sequence (Q9H3R0 1-420 limits assumed): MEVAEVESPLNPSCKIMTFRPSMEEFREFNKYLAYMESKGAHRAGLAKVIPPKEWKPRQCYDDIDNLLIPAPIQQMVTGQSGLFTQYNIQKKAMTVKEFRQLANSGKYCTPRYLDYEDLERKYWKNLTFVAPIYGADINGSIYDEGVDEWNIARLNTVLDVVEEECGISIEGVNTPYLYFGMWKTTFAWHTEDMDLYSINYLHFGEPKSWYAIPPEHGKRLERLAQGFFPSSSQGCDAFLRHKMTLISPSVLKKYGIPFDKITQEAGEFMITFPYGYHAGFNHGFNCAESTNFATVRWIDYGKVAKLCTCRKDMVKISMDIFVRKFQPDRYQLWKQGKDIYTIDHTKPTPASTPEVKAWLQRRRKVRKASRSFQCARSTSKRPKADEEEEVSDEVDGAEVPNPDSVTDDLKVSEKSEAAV
LAP4 cherry2 = yeast LAP4-GFP modulation, second cherry pick | GFP response vs DMSO, % at 10 µM | actives 20% (n = 590) | S. cerevisiae LAP4-GFP strain, flow cytometry GFP, 3 h | shares compounds with LAP4-GFP MLPCN;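 active = GFP signal as percent of the solvent control above about 150%, meaning raised reporter expression, limit read from the data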;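 note: ratio of well median GFP fluorescence to plate DMSO mean so 100% = DMSO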
MEP2-GFP pick2 = yeast MEP2-GFP modulation, second cherry pick. GFP response vs DMSO, % at 10 µM. shares compounds with LAP4-GFP MLPCN. S. cerevisiae MEP2-GFP strain, flow cytometry GFP, 3 h. actives 10% (n = 590);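 active = GFP signal above 150% of the solvent control wells, that is a rise of more than half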;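 note: median channel GFP fluorescence of all gated yeast cells per well; ratio of median GFP to plate DMSO average so 100% = DMSO level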
RPL19A GFP CP2 = reconfirmed modulator of RPL19A-GFP TOR reporter in yeast; AID 2623; S. cerevisiae RPL19A-GFP strain, flow cytometry GFP, 3 h; stronger effect = lower value; 100% means same as DMSO wells; actives 3% (n = 590); shares compounds with LAP4-GFP MLPCN; GFP response vs DMSO, % at 10 µM;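 active = under 65% GFP response relative to DMSO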;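 note: median GFP channel fluorescence per well over the all cells gate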
CIT2-GFP pick2 = yeast CIT2-GFP TOR reporter modulation, second cherry pick | GFP response vs DMSO, % at 10 µM | S. cerevisiae CIT2-GFP strain, flow cytometry GFP, 3 h; DMSO control wells read 100% | actives 8% (n = 590) | shares compounds with LAP4-GFP MLPCN;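 active = GFP response vs DMSO above about 150%, limit read from the data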;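 note: median green fluorescence per well over all gated yeast cells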
AGP1 GFP CP2 = yeast AGP1-GFP TOR reporter modulation, second cherry pick | S. cerevisiae AGP1-GFP strain, flow cytometry GFP, 3 h | shares compounds with LAP4-GFP MLPCN | 590 tested, under 10 active | percent response vs DMSO, % at 10 µM;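 active = over 150 percent of DMSO response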;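 note: median GFP channel fluorescence over all cells without mother daughter split; sample median GFP divided by mean DMSO control so 100% equals DMSO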
Yeast autofluor = yeast s288c autofluorescence artifact, counter-screen; shares compounds with LAP4-GFP MLPCN; S. cerevisiae s288c, 520 nm autofluorescence, flow cytometry, 3 h; stronger effect = higher value; zero means same as solvent-only cells; fluorescence change (kMESF span) at 33 µM; 610 tested, under 10 active; AID 2757;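 active = fluorescence span over the dose series, or activity score, above about 33, limit read from the data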
s288c autofl DR = yeast s288c autofluorescence artifact in dose response; 110 tested, under 10 active; shares compounds with LAP4-GFP MLPCN; S. cerevisiae s288c parental, compound autofluorescence, flow cytometry, 3 h; fluorescence change (span) at 33 µM;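 active = fluorescence change span, or the activity score built from it, above 25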
TORC1 bypass gr = stops wildtype yeast growth while TORC1 bypass cells still grow; S. cerevisiae BY4741 spot growth rating, 48-72 h; stronger effect = lower value; AID 504456; growth rating (0-3) at 30 µM; shares compounds with LAP4-GFP MLPCN; 120 tested, under 10 active;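 active = growth rating at most 1 for wild type yeast while the TORC1 bypass strain still grows fully, rated 3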
The depositor's hits bear a star; ? = inconclusive; · = not tested or not shown; [ ] = another dose, or the depositor's remark. Shown are actives, neighbours in structure and some others; about 0.97% of the full set was active somewhere.

SMILES	AGP1 TOR yeast	CIT2-GFP yeast	LAP4-GFP MLPCN	MEP2-GFP yeast	RPL19A TOR yeast	JMJD2C inh	LAP4 cherry2	MEP2-GFP pick2	RPL19A GFP CP2	CIT2-GFP pick2	AGP1 GFP CP2	Yeast autofluor	others
CCN(C(=O)CSc1nc(N)cc(=O)[nH]1)c1c(N)n(Cc2ccccc2)c(=O)[nH]c1=O	114	102	114	105	104	10	·	·	·	·	·	·
O=C(CNC(=O)c1ccncc1)N/N=C/c1ccccc1[N+](=O)[O-]	96	105	95	105	105	14	·	·	·	·	·	·
O=C(CNC(=O)C1(c2ccccc2)CC1)Nc1ccc(F)c(F)c1	103	99	108	105	98	2	·	·	·	·	·	·
COc1ccccc1NC(=O)N1CCC(NC(=O)C2CCCCC2)CC1	104	104	113	103	103	-10	·	·	·	·	·	·
COc1cc(OC)cc(C(=O)NCC(=O)OCc2ccc(Cl)c(Cl)c2)c1	104	98	106	105	101	·	·	·	·	·	·	·
CCOc1cc(/C=C2/C(=N)N3C(=NC2=O)SN=C3S(C)(=O)=O)ccc1OS(=O)(=O)c1ccccc1	?	?	73	154	13*[may fluoresce violet]	1	·	·	·	·	·	·
COc1ccccc1-c1nc2s/c(=C\c3cccs3)c(=O)n2n1	80	79	180*	102	94	5	126	108	104	110	95	0.4
COc1ccc(C(=O)NC(=S)NNC(=O)c2cnccn2)cc1	87	90	241*	111	105	7	·	·	·	·	·	1	s288c autofl DR=0.49;TORC1 bypass gr=3
Cc1c(C(=O)Nc2nc(-c3ccccn3)cs2)oc2ccccc12	55	68	220*	113	82	·	187*	134	107	129	98	1	s288c autofl DR=0.87;TORC1 bypass gr=3
CC(Oc1cc2oc(=O)c3c(c2cc1Cl)CCC3)C(=O)NCCN1CCOCC1 (centres undefined)	24	108	90	142	58	-3	99	106	101	105	103	-0.1
C#CCOCCOCCOCCNc1nc(N2CCN(C(=O)CCCCCCCCCCNC(=O)[C@H](CCCCN)n3cc(CCO)nn3)CC2)nc(N2CCN(C(=O)CCCCCCCCCCNC(=O)[C@H](CCCN=C(N)N)n3cc(C[C@@H](C)CC)nn3)CC2)n1	89	75	201*	100	71	16	123	175*	90	108	112	-0.2
c1ccc(-c2cccc(-c3ccccn3)n2)nc1	78	128	319*	112	89	1	·	·	·	·	·	0.61	s288c autofl DR=0;TORC1 bypass gr=3
CCOc1cc2c(C#N)c(N3CCOCC3)nc(N)c2c(N)n1	·	97	93	100	93	1	·	·	·	·	·	·
